Source: PubChem BioAssay
A selection: hits, their analogues and other compounds. The true share with any hit is near 15%.
DT40 TDP1 CPT – DT40-hTDP1 cell growth loss with CPT; chicken DT40 Tdp1-/-;hTDP1 cells + 20 nM CPT, ATP luminescence, 48 h; Potency, µM (series often up to 46.2 µM), for inactives: top-dose activity change, negative = growth inhibition, usual class: inhibitors; 420,000 compounds, 12% hits; note: nearly all actives have a fitted effect of over 55% in size
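Chicken DT40 Tdp1-/- cells complemented with human TDP1, 400 cells/well, exposed to compounds plus 20 nM camptothecin for at least 48 h at 37 C; viability read as ATP content by CellTiter-Glo luminescence.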
RORg inh – blocks mouse ROR gamma transcriptional activity; Drosophila S2 Gal4-RORgamma UAS-luciferase reporter, 20 h; Potency, µM (highest dose often 53.6 µM), without a hit: top-dose activity change, negative = inhibition, usual class: inhibitors; 310,000 compounds, 5.4% hits; note: nearly all actives have a fitted effect of over 60% in size
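ROR gamma transcriptional activity was tracked as Gal4-UAS luciferase output in stably transfected Drosophila Schneider cells, with compound added 1 hr before 700 uM copper sulfate induction and a 20 hr ambient-temperature incubation.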
12-LOX inh – ALOX12 (human) lipoxygenase inhibition. P18054. purified 12hLO, xylenol orange hydroperoxide absorbance. Potency, µM (doses to about 108 µM), for the others: top-dose activity change, negative = inhibition, actives largely listed as inhibitors. 580,000 compounds, 1.1% hits
Target sequence (P18054 whole entry, looked up): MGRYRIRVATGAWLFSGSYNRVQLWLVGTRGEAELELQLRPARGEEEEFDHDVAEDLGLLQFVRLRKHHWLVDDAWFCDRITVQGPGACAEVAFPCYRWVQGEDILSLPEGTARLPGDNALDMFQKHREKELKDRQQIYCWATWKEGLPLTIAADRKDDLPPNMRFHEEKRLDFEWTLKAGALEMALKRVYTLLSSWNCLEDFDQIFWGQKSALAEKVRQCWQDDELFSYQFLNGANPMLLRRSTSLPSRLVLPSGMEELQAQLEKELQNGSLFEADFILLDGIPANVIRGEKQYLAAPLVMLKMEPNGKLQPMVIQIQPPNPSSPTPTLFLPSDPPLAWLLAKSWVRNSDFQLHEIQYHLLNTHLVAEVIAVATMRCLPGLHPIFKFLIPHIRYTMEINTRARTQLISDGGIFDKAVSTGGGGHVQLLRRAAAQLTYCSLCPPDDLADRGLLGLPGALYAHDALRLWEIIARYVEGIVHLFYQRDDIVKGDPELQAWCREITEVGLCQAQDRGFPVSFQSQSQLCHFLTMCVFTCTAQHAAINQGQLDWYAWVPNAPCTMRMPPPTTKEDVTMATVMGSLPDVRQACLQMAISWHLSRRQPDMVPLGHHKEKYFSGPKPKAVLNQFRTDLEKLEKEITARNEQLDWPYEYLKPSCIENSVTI
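Purified human 12hLO (150 nM final) in 25 mM Hepes, 0.01% Triton X-100, pH 7.0 was preincubated 15 min at room temperature with compound. Then 40 uM arachidonic acid was added, 30 min. Hydroperoxide was read by Fe-XO absorbance ratio 573/405 nm.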
DT40 TDP1 no CPT – qHTS for Inhibitors of human tyrosyl-DNA phosphodiesterase 1 (TDP1): qHTS in cells in absence of CPT; DT40 Tdp1-/- hTDP1 cells, no CPT, ATP luminescence, 48 h; Potency, µM (titrated, usually from 46.2 µM), for inactives: at the top dose activity change, negative = growth inhibition, most hits filed as inhibitors; 420,000 compounds, 15% hits; note: nearly all actives have a fitted effect of over 55% in size
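Cells were dispensed at 400 per well, compounds added by pin tool, plates incubated ≥48 hr at 37 °C, then CellTiter-Glo added for 30 min at room temperature before luminescence reading. Line: DT40 Tdp1-/- complemented with hTDP1; camptothecin omitted.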
ELG1 DNA repair – blocks ELG1-dependent DNA repair in HEK293T cells. AID 504467. Potency, µM (doses to about 46.1 µM), inactives show top-dose activity change, negative = inhibition, most hits filed as inhibitors. 330,000 compounds, 2.3% hits. HEK293T ELG1-luciferase reporter, luminescence, 16 h; DNA damage induced by 5-fluorouridine; note: nearly all actives have a fitted effect of over 55% in size
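5-Fluorouridine DNA damage + compound/DMSO, 2,000 cells/well, 16 h, 37 °C/5% CO2. ONE-Glo, 30 min RT, luminescence. Readout = decrease in reporter signal.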
Gal4-VP16 FLuc – inhibits Gal4-VP16 luciferase reporter, ROR gamma counter-screen; AID 2546; Potency, µM (top dose mostly 53.6 µM), without a hit: top-dose activity, negative = inhibition, hits mostly inhibitors; 310,000 compounds, 3.5% hits; Drosophila S2 Gal4-VP16 UAS-luciferase, luminescence, 20 h;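 note: Gal4-VP16 expression switched on by copper sulfate through the metallothionein promoter; nearly all actives have a fitted effect of over 50% in size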
* marks the source's active call; other numbers are inactive results; u = inconclusive; x = no result shown; [ ] = dose if it differs, or a comment. Calls come from the whole dose curve; as a rule, active = well fitted curve in the direction sought with a large enough effect; inconclusive = small, poorly fitted or top-dose-only effect, or another doubt; inactive = no such curve, though single readings can be large; an effect the other way counts as inactive or inconclusive. % is set by controls: 0 for no effect and ±100 for the full control effect; potency is the fitted concentration of half-maximal effect.

SMILES | DT40 TDP1 CPT | RORg inh | 12-LOX inh | DT40 TDP1 no CPT | ELG1 DNA repair | Gal4-VP16 FLuc
CCOc1cc2[nH]c(=O)n(Cc3ccc(C(=O)NCCOC)cc3)c(=O)c2cc1OCC | -1% | u | 14%[57.4 µM] | -10% | -18% | 0%
C/C(=N\NC(=O)c1n[nH]c2c1CCC2)c1cccs1 | 1% | 2.5µM* | 321% | -4% | u | 3.5µM*
Oc1cccc(-c2nc3ccc4ccccc4c3c3c2CCC3)c1 | u | -36% | -23% | 21µM* | u | -26%
CC(O)(c1cccc(F)c1)c1nc(-c2cccc(C#N)c2)cs1 (centres undefined) | u | x | -24% | u | x | x
Cc1ccc(C)c(NC(=S)N2CCCCCC2)c1 | 21µM* | 13µM* | 0% | 16µM* | -2% | u
O=C(c1ccccc1F)N1CCC2(C1)C(=O)Nc1ccccc12 (centres undefined) | x | x | 1%[6.33 µM] | x | x | x
Cc1ccc(S(=O)(=O)N(C)C[C@H]2Oc3ccc(NC(=O)C4CCCCC4)cc3C(=O)N([C@H](C)CO)C[C@H]2C)cc1 | 26µM* | x | u | 21µM* | 4% | x
OCC1(O)CCCN(Cc2cnc(NCc3ccccc3)nc2)C1 (centres undefined) | x | x | -13% | x | x | x
COc1ccc(C(=O)n2nc(N)c3cc4ccc(C)cc4nc32)cc1OC | 15% | x | -8% | -18% | x | x
COC(=O)Nc1ccc(CNCc2ccccn2)cc1 | x | x | 7% | x | x | x
COc1ccc(C2C3C(=O)N(Cc4ccccc4)C(=O)C3ON2c2ccccc2)c(OC)c1OC (centres undefined) | u | 18% | 0% | 21µM* | u | -11%
CCN(CC)S(=O)(=O)c1ccc(-c2cn3ccccc3n2)cc1 | u | x | 4% | 15µM* | x | x
CCN(CC)c1nc2ccccc2nc1C(=O)Nc1c(C)cccc1C | x | x | 16% | x | x | x
Cc1ccc(Nc2nc(-c3ccccc3)cs2)nc1 | -17% | u | 15% | u | u | u
COc1cc(-c2cnc3c(NC(C)=O)cc(-c4ccccc4CN(C)C)cn23)cc(OC)c1OC | 23µM* | x | -6% | 18µM* | x | x
O=C(Nc1cc(Cl)cc(Cl)c1)N1CCCC1c1nncn1C1CCCC1 (centres undefined) | x | x | 15% | x | x | x
CCOC(=O)c1n[nH]n2c1nc(=S)c1ccccc12 | -14% | 6.3µM* | u | -20% | -8% | u
CCCN(CC1CCOC1)S(=O)(=O)c1cc(F)cc(F)c1 (centres undefined) | x | x | 43% | x | x | x
COc1ccc(NC(=S)N2CCc3ccccc32)cc1OC | u | 8.9µM* | -13% | -6% | u | u
S=c1[nH]nc(C2CCCCC2)n1Cc1ccccc1 | u | 2.5µM* | u | u | -4% | 7.1µM*
C[C@@H](NCc1cccc(Cl)c1)c1onc(-c2ccc(F)cc2)c1C(=O)O | x | x | 28µM* | x | x | x
O=C(CCC(=O)Nc1ccc(Br)cc1)N/N=C/c1cc([N+](=O)[O-])ccc1O | 23µM* | -34% | u | u | 9.2µM* | -23%
CNC(=S)N1CCN(c2nc(-c3cccc(OC)c3)cs2)CC1 | u | -1% | -6% | u | 2% | 24%
Cc1cc(Cl)nc2ccccc12 | 3% | x | x | -3% | x | x
C[C@]12C[C@H](O)[C@H]3[C@@H](CCC4=CC(=O)CC[C@@]43C)[C@@H]1CC[C@@H]2C(=O)CO | u | 43% | -3% | u | 12% | -13%
SMILES | DT40 TDP1 CPT | RORg inh | 12-LOX inh | DT40 TDP1 no CPT | ELG1 DNA repair | Gal4-VP16 FLuc
Cc1[nH]n2c(=O)cc(-c3ccc(Cl)cc3)nc2c1-c1ccccc1 | 0.65µM* | x | 40µM* | 0.92µM* | x | x
COc1ccc2cc3c(N)nn(C(=O)Cc4ccccc4OC)c3nc2c1 | 9.2µM* | 44% | -29% | 9.2µM* | u | 10%
CCn1ccc2sc(C)c(C(=O)N3CCOCC3)c2c1=O | x | x | 15% | x | x | x
CC(C)(C)c1ccccc1NC(=O)CSc1ncnc2ccccc12 | x | x | 3% | x | x | x
CN(C)c1cccc(C(=O)Nc2ccc(C#N)cc2)c1 | x | x | -9% | x | x | x
Cc1c(Cc2ccccc2)c(=O)oc2c(C)c(OS(C)(=O)=O)ccc12 | x | x | 1% | x | x | x
COc1ccc(C(=O)/C=C/c2ccc(OC)cc2OC)c(O)c1 | u | 0.79µM* | 13% | u | u | 21%
CCn1c(O)c(/C=C/C=C/C=Nc2ccccc2)sc1=S | u | 6% | u | 26µM* | 8% | 0%
OC(c1cc(F)cc(Cl)c1)c1ncc(-c2cccc(C(F)(F)F)c2)[nH]1 (centres undefined) | 16µM* | x | -10% | 13µM* | x | x
Cc1ccc(Cn2nnc3c(=O)[nH]c(C4CCCN(C(=O)Nc5ccc(F)cc5F)C4)nc32)cc1 (centres undefined) | u | 8% | u | -24% | u | -10%
COc1cccc(CN(C)C(=O)c2ccc(S(=O)(=O)N3CCCC3)cc2)c1OC | u | 24% | -23% | u | 11% | 3%
CC(=O)c1c(C)[nH]c(C(=O)OCC(=O)N2CCc3ccccc3C2)c1C | 23µM* | x | -27% | 16µM* | u | x
CCOc1ccc(-c2nc(CSCC(=O)NCC(OC)OC)c(C)o2)cc1 | x | x | 3% | x | x | x
Cc1ccc(CN2CCOCCNC(=O)[C@H]3CCCC[C@H]32)s1 | x | x | 89% | x | x | x
Cc1ccc(NC(=O)CSCC(=O)Nc2cc(C(F)(F)F)ccc2N2CCOCC2)cc1 | 18µM* | x | x | 21µM* | -13% | x
C[C@@H]1CN([C@@H](C)CO)C(=O)c2c(c3ccccc3n2C)-c2ccccc2CO[C@H]1CN(C)C(=O)[C@H](Cc1ccccc1)N(C)C | u | x | -10% | 21µM* | x | x
COc1ccc(S(=O)(=O)N2CCCCC2)cc1NC(=O)c1ccc([N+](=O)[O-])o1 | 15µM* | -3% | -4% | 21µM* | u | 0%
CCCNC(=O)c1cc(C2CCCN(C(=O)C3CCCCC3)C2)on1 (centres undefined) | -18% | x | 4% | -12% | x | x
